The source made the active and inactive calls.
Experiments:
[1] = test system: PRMT1 (protein arginine N-methyltransferase 1); test: small molecules binding arginine methyltransferase PRMT1 – biochemical, small-molecule microarray, 635 nm fluorescence, primary screen (AID 1088); details: higher = more signal;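 further: binding of Prmt1 protein to compounds spotted on small-molecule microarray slides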
[2] = growth effects on S. cerevisiae YJM789 – YJM789 clinical isolate, OD600, 24 h, basal, primary screen (AID 1089); details: higher = more signal, called active from +8 up or from −8 down;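 further: growth of clinical yeast isolate S. cerevisiae YJM 789 seeded 1000 cells per well; test concentration not given here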
[3] = S. pombe growth modifiers, basal conditions – strain 972, OD600, 24 h, no modulator, primary screen (AID 1090);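 further: basal condition with compound alone and no growth modifier present; test concentration not given here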; details: S. pombe 972 growth, higher = more signal, called active from +8 up or from −8 down
[4] = budding yeast growth modifiers under rapamycin – strain BY4716, OD600, 96 h, primary screen (AID 1091); further: test concentration not given here; details: S. cerevisiae BY4716 + rapamycin, higher = more signal, called active from +8 up or from −8 down
[5] = target: Torsin-1A-interacting protein 2 (Homo sapiens) (UniProt Q8NFQ8); test: small molecules binding lysate-expressed LULL1 – cell lysate, human LULL1 lysate, 635/667 nm fluorescence, primary screen (AID 1092); details: small-molecule microarray, hLULL1 lysate binding, 635 nm fluorescence; higher = more signal;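 further: probe is lysate of COS7 cells overexpressing human LULL1; score merges per-feature 667 nm fluorescence with signal-to-noise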
Chain of Torsin-1A-interacting protein 2 (Homo sapiens) (Q8NFQ8 whole entry, looked up): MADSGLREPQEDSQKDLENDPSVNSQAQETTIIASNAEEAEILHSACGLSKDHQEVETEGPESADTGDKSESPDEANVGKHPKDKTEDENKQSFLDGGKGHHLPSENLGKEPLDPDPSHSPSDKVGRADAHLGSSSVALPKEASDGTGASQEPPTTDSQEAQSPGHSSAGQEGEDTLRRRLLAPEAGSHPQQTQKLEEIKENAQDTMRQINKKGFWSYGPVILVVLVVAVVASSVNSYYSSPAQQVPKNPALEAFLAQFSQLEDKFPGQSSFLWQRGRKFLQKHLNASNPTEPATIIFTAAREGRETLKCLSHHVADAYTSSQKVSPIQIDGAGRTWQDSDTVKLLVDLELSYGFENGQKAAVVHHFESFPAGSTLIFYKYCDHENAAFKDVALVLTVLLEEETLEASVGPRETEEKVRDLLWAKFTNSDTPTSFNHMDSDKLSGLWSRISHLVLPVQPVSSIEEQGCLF

[6] = optical density change of DRC41 E. coli – strain DRC41, OD650, 24 h, E. coli filamentation project, primary screen (AID 1093);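 further: MC1000 strain lacking acrAB efflux and sulA so SOS filamentation is blocked; test concentration not given here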; details: E. coli DRC41 growth, higher = more signal, called active from +8 up or from −8 down
[7] = probe aLefty2 binding to arrayed compounds – biochemical, biotinylated probe, 635/667 nm fluorescence, primary screen (AID 1094); details: small-molecule microarray, higher = more signal;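 further: score merges spot fluorescence near 667 nm with spot signal-to-noise ratio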
[8] = test system: Noggin (protein binding on small-molecule microarray); test: small molecules binding Noggin protein – biochemical, 635/667 nm fluorescence, primary screen (AID 1095); details: 635 nm fluorescence, higher = more signal;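 further: score merges 667 nm feature fluorescence with signal to noise over triplicate slides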
[9] = target: Neurogenic locus notch homolog protein 3 (Homo sapiens) (UniProt Q9UM47); test: small molecules binding NOTCH3 protein – biochemical, 635/667 nm fluorescence, primary screen (AID 1096); details: small-molecule microarray, 635 nm fluorescence, higher = more signal
Chain of Neurogenic locus notch homolog protein 3 (Homo sapiens) (Q9UM47 whole entry, looked up): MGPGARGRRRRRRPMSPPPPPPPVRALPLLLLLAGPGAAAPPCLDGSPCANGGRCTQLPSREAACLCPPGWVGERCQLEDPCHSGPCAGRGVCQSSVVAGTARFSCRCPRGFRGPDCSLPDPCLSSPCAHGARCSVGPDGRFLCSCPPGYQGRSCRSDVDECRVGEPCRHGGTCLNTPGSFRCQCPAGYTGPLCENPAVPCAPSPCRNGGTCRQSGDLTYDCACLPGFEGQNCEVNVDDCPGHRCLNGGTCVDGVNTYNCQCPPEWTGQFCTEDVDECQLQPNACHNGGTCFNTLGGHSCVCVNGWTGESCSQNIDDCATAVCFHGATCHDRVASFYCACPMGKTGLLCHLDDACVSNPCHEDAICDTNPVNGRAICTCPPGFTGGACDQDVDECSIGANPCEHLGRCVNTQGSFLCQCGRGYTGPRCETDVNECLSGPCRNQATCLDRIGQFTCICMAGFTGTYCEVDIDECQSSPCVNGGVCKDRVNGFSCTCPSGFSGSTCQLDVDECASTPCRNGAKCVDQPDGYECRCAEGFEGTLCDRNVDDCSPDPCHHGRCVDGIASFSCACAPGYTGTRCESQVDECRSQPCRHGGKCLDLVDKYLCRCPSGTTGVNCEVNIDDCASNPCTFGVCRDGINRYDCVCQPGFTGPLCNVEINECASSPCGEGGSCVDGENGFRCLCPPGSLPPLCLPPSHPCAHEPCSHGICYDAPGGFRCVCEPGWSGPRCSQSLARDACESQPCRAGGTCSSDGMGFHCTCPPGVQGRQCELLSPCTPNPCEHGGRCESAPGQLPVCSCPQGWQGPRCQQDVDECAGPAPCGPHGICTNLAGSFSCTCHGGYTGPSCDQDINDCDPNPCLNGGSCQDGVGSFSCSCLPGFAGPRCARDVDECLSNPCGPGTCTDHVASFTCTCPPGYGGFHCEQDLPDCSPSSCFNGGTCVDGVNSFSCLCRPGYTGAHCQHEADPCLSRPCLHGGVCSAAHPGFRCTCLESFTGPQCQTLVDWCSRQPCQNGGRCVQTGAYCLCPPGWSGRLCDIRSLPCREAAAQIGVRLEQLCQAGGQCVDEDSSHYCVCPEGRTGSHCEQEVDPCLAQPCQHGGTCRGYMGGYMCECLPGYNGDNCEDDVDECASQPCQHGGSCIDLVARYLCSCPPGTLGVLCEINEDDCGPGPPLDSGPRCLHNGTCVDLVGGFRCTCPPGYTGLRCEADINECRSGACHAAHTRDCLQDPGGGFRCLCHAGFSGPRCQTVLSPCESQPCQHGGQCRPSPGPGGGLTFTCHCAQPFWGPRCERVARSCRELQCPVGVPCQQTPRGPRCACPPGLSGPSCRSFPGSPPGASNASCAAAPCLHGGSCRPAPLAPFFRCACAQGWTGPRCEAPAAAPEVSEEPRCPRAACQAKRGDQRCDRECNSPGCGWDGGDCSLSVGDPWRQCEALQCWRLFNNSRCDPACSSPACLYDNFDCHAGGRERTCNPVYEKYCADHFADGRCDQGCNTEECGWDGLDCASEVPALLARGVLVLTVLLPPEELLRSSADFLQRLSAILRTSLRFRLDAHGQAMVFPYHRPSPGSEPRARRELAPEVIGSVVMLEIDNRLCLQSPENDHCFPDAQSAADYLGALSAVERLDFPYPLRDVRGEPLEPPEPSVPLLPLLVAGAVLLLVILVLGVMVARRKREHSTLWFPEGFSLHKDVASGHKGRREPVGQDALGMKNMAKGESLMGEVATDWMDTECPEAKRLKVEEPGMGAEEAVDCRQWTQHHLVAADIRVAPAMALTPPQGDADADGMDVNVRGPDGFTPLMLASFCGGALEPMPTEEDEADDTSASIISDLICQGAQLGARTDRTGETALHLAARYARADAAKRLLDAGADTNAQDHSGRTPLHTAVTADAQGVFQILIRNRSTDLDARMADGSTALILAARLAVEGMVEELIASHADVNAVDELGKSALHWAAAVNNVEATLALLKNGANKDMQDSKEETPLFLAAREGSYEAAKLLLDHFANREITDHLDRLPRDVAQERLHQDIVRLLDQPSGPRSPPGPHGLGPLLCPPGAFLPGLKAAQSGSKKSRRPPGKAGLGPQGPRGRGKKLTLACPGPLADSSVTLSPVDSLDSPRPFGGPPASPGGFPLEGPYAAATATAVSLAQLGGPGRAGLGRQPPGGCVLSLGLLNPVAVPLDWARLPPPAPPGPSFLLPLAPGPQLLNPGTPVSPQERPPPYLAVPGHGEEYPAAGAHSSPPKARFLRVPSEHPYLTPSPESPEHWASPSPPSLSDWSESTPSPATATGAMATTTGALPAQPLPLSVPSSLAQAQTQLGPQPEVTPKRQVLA

[10] = probe aEGFR binding to arrayed compounds – biochemical, biotinylated probe, 635/667 nm fluorescence, primary screen (AID 1097); details: small-molecule microarray, higher = more signal;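 further: probe is a biotinylated anti-EGFR antibody binding compounds printed on slides; score combines fluorescence near 667 nm and signal to noise of each spot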
[11] = test system: Plasmodium falciparum Sir2 (PF13_0152, Sir2A); test: Plasmodium falciparum Sir2A binding compounds – biochemical, small-molecule microarray, 635 nm fluorescence, primary screen (AID 1098); details: fluorescence 635 nm, higher = more signal;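 further: score merges spot fluorescence intensity with its signal-to-noise ratio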
[12] = probe aDKK1 binding to arrayed compounds – biochemical, biotinylated probe, 635/667 nm fluorescence, primary screen (AID 1099); details: small-molecule microarray, higher = more signal;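 further: score merges 667nm spot fluorescence with signal to noise across triplicate slides; reference of the scale not given here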
[13] = probe aCHRDL2 binding to arrayed compounds – biochemical, biotinylated probe, 635/667 nm fluorescence, primary screen (AID 1100); details: small-molecule microarray, higher = more signal
[14] = change in splice reporter luminescence, either direction, cell-based, HEK293, spliceosome inhibition project, primary screen (AID 1101); details: HEK293 splicing luciferase reporter, 24 h, higher = more signal, called active from +8 up or from −8 down;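 further: HEK293 cells carrying a splicing-competent luciferase reporter gene; test concentration not given here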
[15] = target: Fibroblast growth factor 10 (Homo sapiens) (UniProt O15520); test: compounds binding fibroblast growth factor 10 – biochemical, small-molecule microarray, 635 nm fluorescence, primary screen (AID 1102); details: FGF10 binding, fluorescence 635 nm, higher = more signal
Chain of Fibroblast growth factor 10 (Homo sapiens) (O15520 whole entry, looked up): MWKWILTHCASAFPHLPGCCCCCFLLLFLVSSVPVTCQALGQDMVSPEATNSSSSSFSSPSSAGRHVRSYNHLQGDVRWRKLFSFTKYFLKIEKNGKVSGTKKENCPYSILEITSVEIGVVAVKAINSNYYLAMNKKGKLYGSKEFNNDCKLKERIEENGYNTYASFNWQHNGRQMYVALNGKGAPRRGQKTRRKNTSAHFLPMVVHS

[16] = test system: glycogen synthase kinase-3 (GSK3A per assay name; protocol says GSK3B); test: compounds binding glycogen synthase kinase-3 – biochemical, small-molecule microarray, 635 nm fluorescence, GSK3A, primary screen (AID 1103); details: fluorescence 635 nm, higher = more signal; further: the record names both GSK3A and GSK3B
[17] = target: Epidermal growth factor receptor (Homo sapiens) (UniProt P00533); test: compounds binding epidermal growth factor receptor – biochemical, small-molecule microarray, 635 nm fluorescence, primary screen (AID 1104); details: EGFR binding, higher = more signal;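 further: score merges 667 nm emission intensity with spot signal to noise over triplicate slides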
Chain of Epidermal growth factor receptor (Homo sapiens) (P00533 whole entry, looked up): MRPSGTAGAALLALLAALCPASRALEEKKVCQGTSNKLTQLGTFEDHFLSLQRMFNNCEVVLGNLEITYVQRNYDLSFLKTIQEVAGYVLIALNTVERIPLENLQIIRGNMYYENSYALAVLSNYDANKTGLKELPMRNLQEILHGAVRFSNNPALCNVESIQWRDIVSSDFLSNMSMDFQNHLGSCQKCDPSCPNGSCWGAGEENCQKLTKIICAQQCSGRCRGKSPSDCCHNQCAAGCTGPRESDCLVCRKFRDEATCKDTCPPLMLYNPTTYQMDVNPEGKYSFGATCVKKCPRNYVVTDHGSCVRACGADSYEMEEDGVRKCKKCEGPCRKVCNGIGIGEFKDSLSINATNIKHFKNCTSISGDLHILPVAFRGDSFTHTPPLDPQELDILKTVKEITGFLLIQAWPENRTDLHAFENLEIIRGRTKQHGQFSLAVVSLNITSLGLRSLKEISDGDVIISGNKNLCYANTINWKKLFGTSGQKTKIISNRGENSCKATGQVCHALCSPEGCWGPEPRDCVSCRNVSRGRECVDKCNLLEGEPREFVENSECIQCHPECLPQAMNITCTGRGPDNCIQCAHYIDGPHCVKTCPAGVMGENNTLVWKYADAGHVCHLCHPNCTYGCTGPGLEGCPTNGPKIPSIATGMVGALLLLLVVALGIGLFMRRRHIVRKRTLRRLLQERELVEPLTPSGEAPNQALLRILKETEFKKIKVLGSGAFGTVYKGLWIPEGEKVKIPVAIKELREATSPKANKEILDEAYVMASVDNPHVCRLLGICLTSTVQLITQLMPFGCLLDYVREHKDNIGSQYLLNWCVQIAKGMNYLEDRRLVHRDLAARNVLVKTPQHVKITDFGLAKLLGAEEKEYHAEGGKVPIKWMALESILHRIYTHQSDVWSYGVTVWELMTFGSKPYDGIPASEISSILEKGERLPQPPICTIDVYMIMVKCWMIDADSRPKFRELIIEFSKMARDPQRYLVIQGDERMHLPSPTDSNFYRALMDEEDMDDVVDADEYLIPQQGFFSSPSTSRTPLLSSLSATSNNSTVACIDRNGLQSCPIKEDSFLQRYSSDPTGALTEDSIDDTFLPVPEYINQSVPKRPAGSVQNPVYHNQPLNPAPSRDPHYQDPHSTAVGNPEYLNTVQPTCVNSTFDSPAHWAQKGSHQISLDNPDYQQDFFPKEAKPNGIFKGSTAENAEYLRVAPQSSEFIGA

[18] = target: Follistatin-related protein 3 (Homo sapiens) (UniProt O95633); test: compounds binding follistatin-related protein 3 – biochemical, small-molecule microarray, 635 nm fluorescence, primary screen (AID 1105); details: FSTL3 binding, higher = more signal;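 further: score merges emission near 667 nm and signal to noise per printed spot across three slides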
Chain of Follistatin-related protein 3 (Homo sapiens) (O95633 whole entry, looked up): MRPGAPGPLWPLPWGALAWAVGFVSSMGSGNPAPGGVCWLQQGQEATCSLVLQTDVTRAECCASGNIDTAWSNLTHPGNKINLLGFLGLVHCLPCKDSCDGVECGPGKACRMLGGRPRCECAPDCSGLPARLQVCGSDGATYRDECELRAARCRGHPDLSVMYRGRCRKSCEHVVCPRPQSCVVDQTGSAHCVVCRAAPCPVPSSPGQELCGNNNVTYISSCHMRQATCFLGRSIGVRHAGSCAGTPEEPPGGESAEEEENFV

[19] = target: Dickkopf-related protein 1 (Homo sapiens) (UniProt O94907); test: small molecules binding DKK1 protein – biochemical, small-molecule microarray, 635 nm fluorescence scan, primary screen (AID 1106); details: higher = more signal;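 further: score merges emission near 667 nm with signal to noise over three replicate slides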
Chain of Dickkopf-related protein 1 (Homo sapiens) (O94907 whole entry, looked up): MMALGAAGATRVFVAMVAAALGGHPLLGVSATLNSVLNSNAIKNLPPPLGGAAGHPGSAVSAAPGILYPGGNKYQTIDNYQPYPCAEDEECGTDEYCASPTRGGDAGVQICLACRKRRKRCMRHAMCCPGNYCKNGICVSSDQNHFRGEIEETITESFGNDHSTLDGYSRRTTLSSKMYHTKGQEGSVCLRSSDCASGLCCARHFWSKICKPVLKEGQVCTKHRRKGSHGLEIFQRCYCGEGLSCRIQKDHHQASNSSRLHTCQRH

[20] = test system: Inhibin beta A chain (activin A); test: small molecules binding activin A – biochemical, small-molecule microarray, 635 nm fluorescence scan, primary screen (AID 1107); details: INHBA, higher = more signal;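 further: mouse activin A protein probed at 4.33 µg/mL on printed slides; score merges bound-protein fluorescence near 667 nm with spot signal-to-noise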

Compound: C#CCN([C@H](/C=C/C1CC1)[C@@H](O)Cc1ccccc1)[C@@H](Cc1ccccc1)C(=O)OC
- composite z-score [1]: 0.447
- z-score [2]: -0.345 (inactive)
- z-score [3]: -0.825 (inactive)
- z-score [4]: 0.316 (inactive)
- composite z-score [5]: 0.126
- z-score [6]: 0.598 (inactive)
- composite z-score [7]: -0.128
- composite z-score [8]: 0.237
- composite z-score [9]: 0.606
- composite z-score [10]: -0.198
- composite z-score [11]: -0.135
- composite z-score [12]: -0.281
- composite z-score [13]: 0.0495
- z-score [14]: -0.606 (inactive)
- composite z-score [15]: -0.351
- composite z-score [16]: -0.604
- composite z-score [17]: -0.215
- composite z-score [18]: 0.232
- composite z-score [19]: -0.0707
- composite z-score [20]: 0.858

Compound: CC(=O)c1ccc(C(O)C2C=CC3C(=O)N(C)C(=O)C3N2NC(=O)OC(C)(C)C)cc1 (stereo not given)
- composite z-score [1]: 1.54
- z-score [2]: 0.269 (inactive)
- z-score [3]: 1.08 (inactive)
- z-score [4]: 1.59 (inactive)
- composite z-score [5]: 3.47
- z-score [6]: -1.24 (inactive)
- composite z-score [7]: 0.236
- composite z-score [8]: -0.465
- composite z-score [9]: 1.11
- composite z-score [10]: 0.357
- composite z-score [11]: 1.44
- composite z-score [12]: 0.86
- composite z-score [13]: 0.948
- z-score [14]: 1.66 (inactive)
- composite z-score [15]: 1.17
- composite z-score [16]: 0.944
- composite z-score [17]: -0.499
- composite z-score [18]: 0.425
- composite z-score [19]: -0.698
- composite z-score [20]: -0.149

Compound: C=C(COC)/C(=C/C[C@H](OC(=O)c1ccncc1)c1ccc(OCCO)cc1)c1cc(C(=O)OC)ccc1OC
- composite z-score [1]: 1.41
- z-score [2]: -0.823 (inactive)
- z-score [3]: -1.2 (inactive)
- z-score [4]: -0.649 (inactive)
- composite z-score [5]: 2.28
- z-score [6]: 1.59 (inactive)
- composite z-score [7]: -0.0337
- composite z-score [8]: 1.01
- composite z-score [9]: 1.1
- composite z-score [10]: -0.0828
- composite z-score [11]: 0.674
- composite z-score [12]: 0.17
- composite z-score [13]: 0.118
- z-score [14]: -0.767 (inactive)
- composite z-score [15]: 1.47
- composite z-score [16]: 0.32
- composite z-score [17]: -0.0503
- composite z-score [18]: 0.967
- composite z-score [19]: 0.8
- composite z-score [20]: 1.04

Compound: C=C(CC1([C@@H](NP(=O)(c2ccccc2)c2ccccc2)[C@H]2C[C@@H]2CCN(C(=O)OCC)S(=O)(=O)c2ccc(C)cc2)CC1)c1ccccc1
- composite z-score [1]: -0.362
- z-score [2]: 0.585 (inactive)
- z-score [3]: 0.722 (inactive)
- z-score [4]: 3.51 (inactive)
- composite z-score [5]: 2.98
- z-score [6]: -0.926 (inactive)
- composite z-score [7]: 0.502
- composite z-score [8]: 0.229
- composite z-score [9]: 1.02
- composite z-score [10]: 0.104
- composite z-score [11]: 0.827
- composite z-score [12]: 1.31
- composite z-score [13]: 1.23
- z-score [14]: -2.39 (inactive)
- composite z-score [15]: 0.429
- composite z-score [16]: 0.288
- composite z-score [17]: 0.0577
- composite z-score [18]: 0.748
- composite z-score [19]: -0.636
- composite z-score [20]: 1.17

Compound: C/C=C/CN(C(=O)C#Cc1ccccc1)[C@H](CO[Si](C)(C)C(C)(C)C)c1ccccc1
- composite z-score [1]: 0.437
- z-score [2]: -0.185 (inactive)
- z-score [3]: -0.463 (inactive)
- z-score [4]: -0.177 (inactive)
- composite z-score [5]: 0.571
- z-score [6]: 2.76 (inactive)
- composite z-score [7]: -0.192
- composite z-score [8]: -1.01
- composite z-score [9]: -1.35
- composite z-score [10]: -0.595
- composite z-score [11]: -0.435
- composite z-score [12]: -0.65
- composite z-score [13]: -0.169
- z-score [14]: -3.21 (inactive)
- composite z-score [15]: -1.27
- composite z-score [16]: -0.0745
- composite z-score [17]: -1.37
- composite z-score [18]: -1.44
- composite z-score [19]: -0.72
- composite z-score [20]: 1.19

Compound: C=CCC(OC(C)=O)[C@@H]1[C@@H](N(Cc2cc3ccccc3o2)C(=O)c2cccc3ccccc23)c2cc(OCCCO)ccc2N1C(=O)c1ccc2ccccc2c1 (stereo not given in full)
- composite z-score [1]: -0.305
- z-score [2]: 0.0315 (inactive)
- z-score [3]: -0.943 (inactive)
- z-score [4]: -0.0147 (inactive)
- composite z-score [5]: 0.583
- z-score [6]: -0.234 (inactive)
- composite z-score [7]: 0.0826
- composite z-score [8]: 0.413
- composite z-score [9]: 0.222
- composite z-score [10]: -0.139
- composite z-score [11]: -0.459
- composite z-score [12]: 0.245
- composite z-score [13]: 0.246
- z-score [14]: -1.18 (inactive)
- composite z-score [15]: 0.0473
- composite z-score [16]: -0.553
- composite z-score [17]: -0.0798
- composite z-score [18]: 0.182
- composite z-score [19]: 0.0022
- composite z-score [20]: 0.867

Compound: CC(C)CNC(=O)[C@@H]1c2ccccc2C(=O)N(C(C)C)[C@H]1c1ccc(CO)cc1
- composite z-score [1]: 0.12
- z-score [2]: -1.37 (inactive)
- z-score [3]: 0.0396 (inactive)
- z-score [4]: -0.421 (inactive)
- composite z-score [5]: 2.33
- z-score [6]: 0.794 (inactive)
- composite z-score [7]: -0.166
- composite z-score [8]: 0.126
- composite z-score [9]: 0.0151
- composite z-score [10]: -0.246
- composite z-score [11]: 1.36
- composite z-score [12]: 0.0026
- composite z-score [13]: 0.763
- z-score [14]: -1.26 (inactive)
- composite z-score [15]: -0.787
- composite z-score [16]: -0.221
- composite z-score [17]: -0.5
- composite z-score [18]: -0.573
- composite z-score [19]: -0.382
- composite z-score [20]: 0.849

Compound: COC(=O)[C@@]1(Cc2ccc(F)cc2)[C@H]2c3cc(C(=O)N4CCCC4)n(CCO)c3C[C@H]2CN1C(=O)c1ccccc1
- composite z-score [1]: -1.09
- z-score [2]: -0.215 (inactive)
- z-score [3]: 1 (inactive)
- z-score [4]: -0.164 (inactive)
- composite z-score [5]: 2.88
- z-score [6]: 0.208 (inactive)
- composite z-score [7]: 0.335
- composite z-score [8]: 0.4
- composite z-score [9]: 0.517
- composite z-score [10]: 0.0753
- composite z-score [11]: 1.33
- composite z-score [12]: 0.532
- composite z-score [13]: 0.977
- z-score [14]: -0.495 (inactive)
- composite z-score [15]: 0.597
- composite z-score [16]: -0.166
- composite z-score [17]: -0.244
- composite z-score [18]: -0.479
- composite z-score [19]: -0.572
- composite z-score [20]: 0.671

Compound: COc1ccc([Si](C)(C)[C@H]2[C@H](CCn3cc([C@H](O)c4ccccc4)nn3)O[C@@]3(C(=O)N(c4ccccc4)c4ccccc43)[C@@H]2C)cc1
- composite z-score [1]: 1.56
- z-score [2]: 1.02 (inactive)
- z-score [3]: 1.11 (inactive)
- z-score [4]: 1.88 (inactive)
- composite z-score [5]: 0.147
- z-score [6]: 1.58 (inactive)
- composite z-score [7]: -0.166
- composite z-score [8]: 1.1
- composite z-score [9]: 0.802
- composite z-score [10]: -0.187
- composite z-score [11]: 0.459
- composite z-score [12]: -0.125
- composite z-score [13]: 0.0759
- z-score [14]: -0.299 (inactive)
- composite z-score [15]: 0.355
- composite z-score [16]: -0.44
- composite z-score [17]: -0.166
- composite z-score [18]: 0.34
- composite z-score [19]: -0.0331
- composite z-score [20]: -0.168

Compound: O=C1NC(=O)C2C1C=CC(C(O)c1cccc(O)c1)N2Nc1ccc(Cl)cc1Cl (stereo not given)
- composite z-score [1]: -1.24
- z-score [2]: -0.927 (inactive)
- z-score [3]: 0.765 (inactive)
- z-score [4]: 0.668 (inactive)
- composite z-score [5]: 0.991
- z-score [6]: -2.08 (inactive)
- composite z-score [7]: 0.0893
- composite z-score [8]: 0.115
- composite z-score [9]: -0.207
- composite z-score [10]: 0.012
- composite z-score [11]: -0.195
- composite z-score [12]: 0.454
- composite z-score [13]: 0.815
- z-score [14]: 1.16 (inactive)
- composite z-score [15]: 0.0046
- composite z-score [16]: -0.607
- composite z-score [17]: -0.531
- composite z-score [18]: -0.358
- composite z-score [19]: -0.555
- composite z-score [20]: 0.519

— PubChem BioAssay
